Tests used:
Details in all cases: concentration: 1 μM,replicates: in singlicate; n = 1
NIM1 = system: T1, NIM1
T1 construct: gene MGC42105

NLK = system: NLK
OSR1 = system: T2, OSR1
T2 construct: gene OXSR1

PAK1 = system: PAK1
PAK2 = system: PAK2
PAK3 = system: PAK3
PAK4 = system: PAK4
PAK6 = system: PAK6
PAK7 = system: PAK7
PCTK1 = system: T3, PCTK1
T3 construct: gene CDK16

PCTK2 = system: T4, PCTK2
T4 construct: gene CDK17

PCTK3 = system: T5, PCTK3
T5 construct: gene CDK18

PDGFRA = system: PDGFRA
PDGFRB = system: PDGFRB
PDPK1 = system: PDPK1
PFTAIRE2 = system: PFTAIRE2
PFTK1 = system: T6, PFTK1
T6 construct: gene CDK14

PHKG1 = system: PHKG1
PHKG2 = system: PHKG2
PIK3C2B = system: PIK3C2B
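Further: KINOMEscan kinase panel screen.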

Row | SMILES | %Inh (NIM1) | %Inh (NLK) | %Inh (OSR1) | %Inh (PAK1) | %Inh (PAK2) | %Inh (PAK3) | %Inh (PAK4) | %Inh (PAK6) | %Inh (PAK7) | %Inh (PCTK1) | %Inh (PCTK2) | %Inh (PCTK3) | %Inh (PDGFRA) | %Inh (PDGFRB) | %Inh (PDPK1) | %Inh (PFTAIRE2) | %Inh (PFTK1) | %Inh (PHKG1) | %Inh (PHKG2) | %Inh (PIK3C2B)
1 | Cc1ccc(CC(=O)N2CCc3cc(-c4cn(C)c5ncnc(N)c45)ccc32)cc1 [GSK2634758] | 13% | 1% | 0% | 0% | 0% | 49% | 0% | 100% | 0% | 0% | 0% | 0% | 39% | 96.4% | 57% | 9% | 17% | 0% | 0% | 40%
2 | Cl.Nc1n[nH]c2cc(-c3ccccn3)ccc12 [GSK2189892] | 0% | 0% | 11% | 9% | 2% | 0% | 0% | 2% | 16% | 0% | 13% | 0% | 0% | 16% | 0% | 5% | 6% | 0% | 0% | 0%
3 | Cc1ccc2c(-c3ccnc(Nc4ccc(C(F)(F)F)cc4)n3)cnn2n1 [GW819776] | 3% | 24% | 0% | 1% | 50% | 18% | 0% | 0% | 0% | 6% | 12% | 0% | 0% | 45% | 0% | 12% | 0% | 18% | 0% | 0%
4 | C[C@@H](Oc1cc(-n2cnc3cc(-c4cnn(C)c4)ccc32)sc1C(N)=O)c1ccccc1Cl [GSK580432] | 64% | 0% | 12% | 0% | 13% | 63% | 0% | 2% | 0% | 0% | 0% | 19% | 84% | 99.8% | 75% | 7% | 7% | 0% | 47% | 0%
5 | Cn1ccc2ncnc(Oc3ccc(NC(=O)Nc4cccc(C(F)(F)F)c4)c(F)c3)c21 | 0% | 18% | 0% | 14% | 12% | 0% | 6% | 0% | 0% | 0% | 17% | 1% | 99.1% | 100% | 17% | 0% | 0% | 18% | 0% | 0%
6 | c1ccc(Oc2ccc(Nc3ccnc4ccc(-c5ccccn5)cc34)cc2)cc1 [GW407034] | 17% | 13% | 57% | 20% | 11% | 0% | 0% | 0% | 7% | 8% | 0% | 17% | 0% | 34% | 0% | 0% | 15% | 0% | 0% | 4%
7 | Cc1ccn2nc(-c3ccc(F)cc3)c(-c3ccncc3)c2c1.Cl [GW457859] | 20% | 79% | 0% | 0% | 0% | 0% | 0% | 0% | 21% | 0% | 18% | 7% | 0% | 33% | 0% | 7% | 24% | 0% | 11% | 0%
8 | CCn1c(-c2nonc2N)nc2cncc(Br)c21 [SB-738004] | 37% | 22% | 0% | 0% | 16% | 1% | 7% | 15% | 32% | 0% | 14% | 6% | 50% | 18% | 6% | 10% | 25% | 0% | 0% | 0%
9 | C[C@@H]1CNc2c(sc3ccc4nc(-c5ccncc5)ccc4c23)C(=O)N1 | 0% | 0% | 9% | 0% | 5% | 9% | 24% | 9% | 0% | 0% | 6% | 0% | 72% | 56% | 0% | 0% | 0% | 39% | 55% | 0%
10 | FC(F)(F)c1cc(Br)cc(Nc2nccc(-c3cnn4ncccc34)n2)c1 [GW810578] | 0% | 0% | 2% | 11% | 45% | 27% | 22% | 20% | 6% | 3% | 21% | 31% | 64% | 98.4% | 5% | 0% | 14% | 16% | 0% | 0%
11 | CN(c1ccccc1CNc1nc(Nc2ccc3c(c2)CC(=O)N3)ncc1C(F)(F)F)S(C)(=O)=O | 0% | 0% | 0% | 0% | 0% | 68% | 2% | 0% | 11% | 28% | 49% | 4% | 3% | 83% | 34% | 35% | 8% | 35% | 25% | 0%
12 | C[C@@H](Oc1cc(-n2cnc3cc(-c4ccncc4)ccc32)sc1C(N)=O)c1ccccc1Cl [GSK479719] | 51% | 0% | 18% | 21% | 22% | 27% | 0% | 5% | 94.2% | 1% | 0% | 15% | 67% | 95.1% | 40% | 17% | 18% | 0% | 16% | 0%
13 | COC(=O)c1cccc(NC(=O)NC2CCN(c3ccnc(NCc4ccc(F)cc4)n3)CC2)c1 [GSK1379860] | 15% | 0% | 19% | 0% | 0% | 0% | 0% | 0% | 0% | 8% | 0% | 33% | 14% | 7% | 5% | 0% | 7% | 0% | 0% | 0%
14 | O=C(NOCC1CC1)c1cc(Br)c(F)c(F)c1Nc1ccc(I)cc1Cl | 25% | 0% | 0% | 2% | 12% | 16% | 0% | 0% | 0% | 0% | 0% | 0% | 0% | 13% | 9% | 0% | 0% | 0% | 0% | 0%
15 | COc1cc(Nc2nccc(N3CCC(NC(=O)c4cccc(C#N)c4)C3)n2)cc(OC)c1OC (centres unmarked) [GSK1379751] | 16% | 7% | 2% | 2% | 0% | 0% | 0% | 0% | 1% | 0% | 0% | 0% | 0% | 70% | 0% | 0% | 3% | 0% | 0% | 0%
16 | Cc1n[nH]c2cc(Nc3ccnc(Nc4cccc(CN5CCOCC5)c4)n3)ccc12 [GW682569] | 22% | 18% | 0% | 0% | 0% | 0% | 2% | 1% | 20% | 0% | 12% | 8% | 75% | 95.4% | 0% | 7% | 20% | 0% | 0% | 0%
